Common to all, as to assay: NCI-60 one-dose screen, 48 h (100 = growth as untreated, 0 = no growth, -100 = all killed)
Assay [1] relates to HCT-15 colon. The settings on record: 10 µM unless noted.
Assay [2] relates to HT29 colon. To be noted: 10 µM unless noted.
In assay [3] the test system is SNB-75 CNS. The settings on record: 10 µM unless noted.
For assay [4], the system named is SNB-19 CNS. The settings on record: 10 µM unless noted.
For assay [5], the system named is U251 CNS. The settings on record: 10 µM unless noted.
Assay [6] concerns PC-3 prostate. To be noted: 10 µM unless noted.
In assay [7] the test system is UACC-62 melanoma. The settings on record: 10 µM unless noted.
Assay [8] has as its system LOX IMVI melanoma. The settings on record: 10 µM unless noted.
For assay [9], the system named is SK-MEL-28 melanoma. The settings on record: 10 µM unless noted.
Assay [10] deals with SK-MEL-2 melanoma. The settings on record: 10 µM unless noted.
Assay [11] deals with EKVX NSCLC. The settings on record: 10 µM.
Assay [12] concerns SN12C renal. To be noted: 10 µM unless noted.
Assay [13] relates to UO-31 renal. The settings on record: 10 µM unless noted.
Assay [14] has as its system TK-10 renal. To be noted: 10 µM unless noted.
Assay [15] has as its system ACHN renal. The settings on record: 10 µM unless noted.
The test system of assay [16] is CAKI-1 renal. The settings on record: 10 µM unless noted.
Assay [17] relates to A498 renal. To be noted: 10 µM unless noted.
Assay [18] has as its system CCRF-CEM leukemia. To be noted: 10 µM.
The subject of assay [19] is MOLT-4 leukemia. The settings on record: 10 µM unless noted.
Assay [20] deals with SK-MEL-5 melanoma. The settings on record: 10 µM unless noted.

SMILES strings stand for the structures. About 83,000 compounds went through this panel and 20% of them were active in at least one assay; those are over-represented in the sample as a whole.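 Plates (96-well) were seeded with cells, treated with compound at one concentration, and incubated for 48 hours before percent growth was determined.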 Unmarked numbers belong to inactive results. Calls of active or inactive are those of the source. How the source made its calls: active means growth percent below 10; inactive means the rest.

For nine compounds, growth results are on record in PubChem BioAssay (NCI).

Turning to `O=C(Nc1cccc(Cn2c(=O)[nH]c3ccc(Oc4ncccn4)cc3c2=O)c1)c1cccc(F)c1`, the growth in [1] is 83%; in [2] it was 75.7%; in assay [3], 75%; in assay [4], 72.6%; in [5], 82.3%; in [6] it was 64.3%. The growth in assay [7] is 58.4%; in [8], 86%; in assay [9] it was 93.8%; in assay [10] it was 74.3%; in assay [11], 78.6%; in [12], 78%. For the same compound, the growth was 58.9% in assay [13]; 81% in assay [14]; 80.9% in assay [15]; 89% in [16]; 66% in assay [17]; 75.7% in [18]. For the same compound, the growth in assay [19] was 54.7%.

As for `O=C1c2cc([N+](=O)[O-])ccc2-c2cc(Cl)c(NC(=O)C(F)(F)F)cc21`, the growth is 95.4% in assay [1]; 108% in [2]; 91.1% in assay [3]; 106% in assay [4]; 110% in assay [5]; 94.8% in [6]. The growth in assay [20] is 100%; in assay [7] it was 101%; in assay [9], 106%; in assay [10], 97.1%; in [11] it was 73.3%; in assay [12] it was 112%. Moreover, the growth in assay [13] was 93.2%; in assay [14], 129%; in assay [16], 97.2%; in assay [17], 101%; in assay [18], 96.6%; in assay [19], 94%.

On to `CCCOC(=O)c1c(C)n(C)c2scc[n+]12`, for which the growth in [1] was 85.2%; in assay [2], 79%; in assay [3] it was 80.1%; in [4], 88%; in assay [5] it was 55.9%; in [6], 75.6%. Also, the growth in [7] is 84%; in [8] it was 82%; in assay [9], 91.5%; in [10], 76.4%; in assay [11], 43%; in [12] it was 92.4%. In addition, the growth in [13] is 81.3%; in assay [14] it was 104%; in [15] it was 85.8%; in assay [16], 58.7%; in assay [17], 48.8%; in assay [18] it was -67.1% (active). Also, in assay [19], the growth is -44.4% (active).

For the compound `Oc1ccccc1/C=N/N=C\c1ccccc1Cl`, the growth in assay [1] was 95.5%; in assay [2], 97.5%; in assay [3], 86.7%; in [4], 91.5%; in assay [5], 93.4%; in assay [6], 88.1%. Also, the growth was 92.1% in assay [7]; 86.2% in [8]; 105% in assay [9]; 102% in [10]; 75.9% in [11]; 92.6% in assay [12]. Further, the growth in assay [13] was 40.5%; in assay [14], 132%; in assay [16] it was 86.8%; in [17], 141%; in assay [18], 1.42% (active); in assay [19] it was 61.3%.

Regarding `COc1ccc(Oc2[nH]n(C3=Nc4ccccc4Sc4ccccc43)c(=O)c2C#N)cc1`, the growth was 101% in assay [1]; 113% in assay [2]; 121% in assay [3]; 101% in [4]; 107% in assay [5]; 82.8% in assay [6]. The growth in [7] was 69.9%; in assay [8], 95.3%; in [9], 108%; in assay [10] it was 101%; in assay [11], 94.4%; in assay [12] it was 102%. The growth in assay [13] is 87.9%; in assay [14] it was 108%; in [16], 92.4%; in assay [18] it was 92.8%; in assay [19], 107%.

As to `C=CCNCCC#N`, the growth in [1] is 99.9%; in assay [2] it was 105%; in assay [3], 79.1%; in assay [4], 102%; in assay [5], 107%; in assay [6] it was 98.5%. For the same compound, the growth in assay [20] was 99.1%; in assay [7], 109%; in [8] it was 59.5%; in assay [12] it was 109%; in assay [13], 102%; in [14], 110%. The growth is 105% in assay [15], 113% in [16], 120% in [17] and 107% in assay [19].

For the compound `O=C(Nc1ccc(-n2cc(-c3ccncc3)c(-c3ccc(Cl)c(O)c3)n2)cc1)Nc1cc(C(F)(F)F)cc(C(F)(F)F)c1`, the growth in assay [1] was 15.6%; in [2], 0.312% (active); in [3], -0.49% (active); in assay [4] it was 27.1%; in assay [5], 15.8%; in assay [6], 4.61% (active). Also, the growth in [20] was -24.4% (active); in assay [7], 5.53% (active); in assay [8], 19.8%; in [11] it was 15.9%; in [12] it was 30.1%; in assay [13] it was 35.3%. The growth in assay [16] is 8.54% (active); in assay [17], 17.7%; in assay [18], 2.13% (active); in assay [19], 9.3% (active).

For the compound `CCCCCCCCCCCCOC(=O)/C=C\C(=O)NC(N)=O`, the growth in assay [1] was 57.9%; in [2], 88.6%; in assay [3], 81.5%; in assay [4] it was 91.6%; in assay [5], 74%; in assay [6], 71.6%. Moreover, the growth in assay [20] was 99.6%; in [7] it was 82%; in [9] it was 99.2%; in assay [10] it was 50.7%; in assay [12], 84.3%; in [13], 93%. Further, the growth in [14] is 86.9%; in [15], 88.4%; in [16], 90.3%; in assay [17], 101%; in assay [19], 45.1%.

With `Brc1c(-c2ccncc2)nc2n1CCS2`, the growth in assay [1] was 105%; in [2], 87%; in [3], 101%; in assay [4], 103%; in [5] it was 91.3%; in assay [6] it was 84.5%. For the same compound, the growth in assay [7] was 84.4%; in assay [8] it was 89.4%; in assay [9], 93.5%; in assay [10], 92.7%; in assay [11] it was 110%; in assay [12], 91.7%. In addition, the growth in assay [13] was 94.5%; in assay [14], 97.5%; in assay [16], 90.2%; in assay [17], 77.6%; in [18], -8.76% (active); in assay [19] it was 87.3%.
